Holding throughout (assay): Euclidean distance of Cell Painting phenotypic profile (signed KS, 77 features) to DMSO centroid (dimensionless distance); 5 or 10 uM (library dependent); higher = stronger phenotypic change vs DMSO (phenoactivity)
Holding throughout (conditions): 48 h

One assay deals with 786-O. In a few lines: (§1)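 Phenoactivity is defined as the Euclidean distance from a compound profile to the median vehicle profile. Each profile comprised 77 Harmony features, scored as signed Kolmogorov-Smirnov statistics versus same-plate vehicle wells, then plate-position corrected, correlation-weighted and replicate-averaged at the top dose. Five cancer lines and one healthy fibroblast line were exposed to library compounds for 48 h at 10 or 5 uM (0.1% DMSO final).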

In a further assay the test system is A549. The gist of the method:
as §1

For a further assay, the system named is DU145. In a few lines:
as §1

Another assay relates to FB. The gist of the method:
as §1

The subject of a further assay is HEPG2. The gist of the method: as §1
In another assay the test system is OVCAR4. In a few lines: as §1

Counter-ions that a name gives are not always drawn.

Turning to `CS(=O)(=O)N1CCN(Cc2cc3nc(-c4cccc5[nH]ncc45)nc(N4CCOCC4)c3s2)CC1`, the Euclidean distance with 786-O stood at 2.85; in the assay on A549 it was 2.71; in the assay on DU145, 1.63; in the assay with FB, 2.18; in the assay on HEPG2 it was 1.4; in the assay with OVCAR4 it was 1.83.
Take `CN(C)/N=N/c1[nH]cnc1C(N)=O` [Dacarbazine]: the Euclidean distance in the assay on 786-O is 1.42; with A549, 0.981; with DU145 it was 1.94; in the assay on FB, 1.25; with HEPG2 it was 2.73; with OVCAR4 it was 0.871.
On to `CO[C@H]1/C=C/O[C@@]2(C)Oc3c(C)c(O)c4c(O)c(c(/C=N/N5CCN(C6CCCC6)CC5)c(O)c4c3C2=O)NC(=O)/C(C)=C\C=C\[C@H](C)[C@H](O)[C@@H](C)[C@@H](O)[C@@H](C)[C@H](OC(C)=O)[C@@H]1C` [Rifapentine], for which the Euclidean distance was 1.24 in the assay with 786-O; 0.894 in the assay on A549; 1.76 in the assay on DU145; 1.72 with FB; 2.12 in the assay with HEPG2; 1.56 in the assay on OVCAR4.
As for `Cn1c(=O)c2[nH]c(Br)nc2n(C)c1=O` [Pamabrom], the Euclidean distance in the assay with 786-O amounted to 0.794; with A549, 0.799; with DU145 it was 1.56; in the assay with FB, 1.18; in the assay with HEPG2 it was 0.337; with OVCAR4, 0.81.
For `O=C1NCC2(CCN(CCc3ccccc3)CC2)O1` [Fenspiride HCl], the Euclidean distance stood at 0.914 with 786-O; 1.2 in the assay on A549; 1.2 in the assay with DU145; 1.2 in the assay with FB; 1.08 in the assay with HEPG2; 1.26 in the assay with OVCAR4.
For `CCOCC(O)COc1ccc(NC(=O)CC[S+](C)C)cc1` (centres undefined) [Suplatast Tosylate], the Euclidean distance in the assay with 786-O is 1.48; with A549 it was 1.01; in the assay on DU145, 1.47; in the assay on FB, 1.14; in the assay with HEPG2, 0.648; in the assay with OVCAR4 it was 1.13.
On to `CN(CCOc1ccc(CC2SC(=O)NC2=O)cc1)c1ccccn1` (centres undefined) [Rosiglitazone maleate], for which the Euclidean distance is 0.964 in the assay on 786-O; 0.896 in the assay with A549; 1.89 in the assay with DU145; 1.31 in the assay on FB; 0.95 in the assay with HEPG2; 1.34 in the assay on OVCAR4.
`Cc1nc2cccc(N)c2c(=O)n1C1CCC(=O)NC1=O` (centres undefined) [Avadomide(CC-122)]: the Euclidean distance in the assay on 786-O came out at 0.872; in the assay with A549, 1.22; in the assay with DU145, 1.16; in the assay with FB it was 1.02; in the assay with HEPG2, 0.382; with OVCAR4 it was 0.966.
Take `C#C[C@]1(OC(C)=O)CC[C@H]2[C@@H]3CCC4=C[C@@H](OC(C)=O)CC[C@@H]4[C@H]3CC[C@@]21C` [Ethynodiol diacetate]: the Euclidean distance in the assay with 786-O was found to be 1.27; in the assay with A549 it was 1.31; in the assay on DU145 it was 0.938; in the assay with FB it was 1.29; with HEPG2 it was 0.735; in the assay with OVCAR4 it was 1.1.
For the molecule `CC(=O)Oc1cc(C(F)(F)F)ccc1C(=O)O` [Triflusal], the Euclidean distance is 1.03 in the assay with 786-O; 1.2 in the assay on A549; 0.857 with DU145; 0.956 in the assay with FB; 0.829 in the assay on HEPG2; 1.16 in the assay with OVCAR4.
`CC(C)C[C@H](NC(=O)CNC(=O)c1cc(Cl)ccc1Cl)B(O)O`: the Euclidean distance was found to be 5.04 in the assay on 786-O; 3.61 in the assay on A549; 5.19 in the assay with DU145; 3.83 with FB; 4.44 with HEPG2; 4.31 in the assay on OVCAR4.
On to `CN(C)CCC=C1c2ccccc2C(C)(C)c2ccccc21` [Melitracen hydrochloride], for which the Euclidean distance in the assay with 786-O is 1.33; in the assay with A549, 1.82; with DU145, 2.27; with FB, 2.65; in the assay with HEPG2, 1.5; in the assay with OVCAR4, 1.37.
As to `CO[C@H]1/C=C\C=C(/C)C(=O)NC2=CC(=O)C(NCCN(C)C)=C(C[C@@H](C)C[C@H](OC)[C@H](O)[C@@H](C)/C=C(\C)[C@@H]1OC(N)=O)C2=O`, the Euclidean distance in the assay on 786-O amounted to 2.76; in the assay on A549 it was 2.89; with DU145, 4.03; in the assay on FB it was 3.32; in the assay with HEPG2 it was 3.56; in the assay on OVCAR4, 2.71.
On to `CC1(C)S[C@@H]2[C@H](NC(=O)[C@H](N)c3ccc(O)cc3)C(=O)N2[C@H]1C(=O)O` [Amoxicillin], for which the Euclidean distance with 786-O came to 1.02; with A549 it was 1.01; with DU145, 0.78; in the assay on FB, 0.837; with HEPG2, 0.318; in the assay on OVCAR4, 1.22.
As to `CCN(CC)CCOC(=O)c1ccc(N)cc1` [Procaine], the Euclidean distance in the assay with 786-O worked out at 0.916; in the assay on A549, 0.935; in the assay with DU145, 0.941; in the assay with FB, 1.08; with HEPG2, 1.37; with OVCAR4 it was 0.75.
Take `COC(=O)N[C@H](C(=O)N1CC2(CC2)C[C@H]1c1nc(-c2ccc3c(c2)C(F)(F)c2cc(-c4ccc5[nH]c([C@@H]6[C@H]7CC[C@H](C7)N6C(=O)[C@@H](NC(=O)OC)C(C)C)nc5c4)ccc2-3)c[nH]1)C(C)C` [Ledipasvir (GS5885)]: the Euclidean distance is 1.65 in the assay with 786-O; 1.83 in the assay with A549; 1.33 with DU145; 1.94 with FB; 1.09 in the assay with HEPG2; 1.18 with OVCAR4.
For the molecule `CC(C)C[C@@H](C=O)NC(=O)[C@H](CC(C)C)NC(=O)[C@H](CC(C)C)NC(=O)OCc1ccccc1`, the Euclidean distance is 3.8 in the assay with 786-O; 3.23 in the assay with A549; 3.14 with DU145; 3.41 with FB; 3.64 with HEPG2; 4.07 in the assay on OVCAR4.
Consider `NCCc1ccc(O)c(O)c1` [Dopamine HCl], for which the Euclidean distance in the assay on 786-O was 1.84; in the assay on A549, 0.481; in the assay on DU145, 0.944; with FB, 1.26; in the assay on HEPG2, 0.844; in the assay on OVCAR4, 3.26.
`O=C(O)c1ccccc1Nc1cccc(C(F)(F)F)c1` [Flufenamic acid]: the Euclidean distance worked out at 1.11 in the assay with 786-O; 1.08 with A549; 0.674 in the assay on DU145; 1.09 with FB; 0.711 with HEPG2; 1.36 in the assay on OVCAR4.

(Values after the supplement of paper PMC10127200.)
